Our source for the parasite growth values is the supplement of paper PMC4894684.

Counter-ions that a name gives are not always drawn. ± gives the standard deviation of the averaged measurements.

This experiment relates to Toxoplasma gondii RH (in HFF). In words: parasite growth relative to the screen mean (all compounds = 100%); higher = less inhibition of parasite growth. The settings on record: 5 µM; 72 h; oxygen 21 %. A digest of the protocol:
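Each value is parasite growth expressed against the screen mean, averaged over two screens, where the mean of all compounds = 100%. The screen used 5 µM final compound on confluent human foreskin fibroblasts infected with RH β-Gal–GFP Toxoplasma (MOI 1:5) within 2 h and grown 72 h at 21% O2. Parasite number was measured by a CPRG β-Gal assay against in-plate standard curves.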
Consider `CN(C(=O)Cc1ccc(Cl)c(Cl)c1)[C@H](CN1CCCC1)c1ccccc1` [ICI-199,441 hydrochloride], for which the parasite growth worked out at 49.6 ± 10%.
As for `N[C@@]1(C(=O)O)CC[C@@H](C(=O)O)C1`, the parasite growth turned out to be 111 ± 27%.
Take `Cc1cc(C)cc(C(=O)OC2C[C@H]3CC[C@@H](C2)N3C)c1` (some centres undefined) [Tropanyl-3,5-dimethylbenzoate]: the parasite growth was 97.3 ± 3.6%.
The same measure for `O=C1NCN(c2ccccc2)C12CCN(CC1COc3ccccc3O1)CC2` (centres undefined) [Spiroxatrine]: 140.8 ± 0.7%.
With `c1ccc2c(c1)OCC(C1=NCCN1)O2` (centres undefined) [Idazoxan hydrochloride], the parasite growth was 111 ± 8.1%.
`Cc1cc(SCc2sc(-c3ccc(C(F)(F)F)c(F)c3)nc2C)ccc1OCC(=O)O`: the parasite growth amounted to 79.2 ± 4.8%.
`CCCN1CCO[C@@H]2c3cc(O)ccc3OC[C@H]21` came in with a parasite growth of 96 ± 2.6%.
The compound `NCC(O)c1ccc(O)cc1` (centres undefined) [Octopamine hydrochloride] displayed a parasite growth of 76.6 ± 12%.
`CO[C@]12C[C@@H](COC(=O)c3cncc(Br)c3)CN(C)[C@@H]1Cc1cn(C)c3cccc2c13` [Nicergoline] registered a parasite growth of 126 ± 5.7%.
With `CN1[C@@H]2CC[C@H]1C[C@@H](OC(c1ccc(F)cc1)c1ccc(F)cc1)C2` [3α-Bis-(4-fluorophenyl) methoxytropane hydrochloride] the figure was 40.3 ± 22%; with `Oc1ccc2c3c1O[C@H]1c4oc5ccccc5c4C[C@@]4(O)[C@@H](C2)N(CC2CC2)CC[C@]314` [Naltriben mesylate], 127 ± 55%.
In turn, `CC(N)Cc1c[nH]c2ccc(OCc3cccs3)cc12` (centres undefined) [BW 723C86 hydrochloride] gave a parasite growth of 133 ± 3.8%.
`CC(C)(C)OC(=O)c1ncn2c1[C@@H]1CCCN1C(=O)c1c(Br)cccc1-2` [Bretazenil] came in with a parasite growth of 87.1 ± 5.4%.
As for `Cc1nnc2ccc(-c3cccc(C(F)(F)F)c3)nn12`, the parasite growth was 126 ± 14%.
The compound `Cc1[nH]c2ccc(Cl)cc2c1C1=CCNCC1` had a parasite growth of 129 ± 8.1%.
For `C=C(C)CN1CC[C@@]23c4c5ccc(O)c4O[C@H]2c2[nH]c4ccccc4c2C[C@]3(O)C1C5` [SDM25N hydrochloride], the parasite growth is 77.5 ± 21%.
`O=C1CSC(c2ccccc2Cl)c2cc(Cl)ccc2N1` (centres undefined): the parasite growth turned out to be 153 ± 4.7%.
Consider `CCN(CC)CCO[C@H]1CC[C@@]2(C)C(=CC[C@@H]3[C@@H]2CC[C@]2(C)C(=O)CC[C@@H]32)C1`, for which the parasite growth is 79.6 ± 24%.
As to `CC(C)n1cnc2c(C(=O)N[C@H]3CN4CCC3CC4)cc(Cl)cc21`, the parasite growth worked out at 71.5 ± 9.6%.
`Cn1c2c(c3ccccc31)CCNCC2` gave a parasite growth of 118 ± 15%.
For `Cc1onc(O)c1CC(N)C(=O)O` (racemic) [(RS)-AMPA hydrobromide], the parasite growth came out at 121 ± 16%.
As to `NC(=S)N/N=C/c1coc2ccccc2c1=O.[Cl][Cu][Cl]`, the parasite growth is 37.1 ± 24%.
As to `Cc1onc(O)c1C[C@H](N)C(=O)O`, the parasite growth is 113 ± 34%.
As for `Cn1cc(C(=O)C(=O)N[C@H]2CN3CCC2CC3)c2ccccc21`, the parasite growth is 96.5 ± 6.7%.
With `O=C1Nc2ccccc2C2(CCN(CCc3ccc(C(F)(F)F)cc3)CC2)O1` the figure was 99.9 ± 20%.
Take `CCOc1cncc(/C=C/CCNC)c1` [TC 2559 difumarate]: the parasite growth was found to be 90.8 ± 7%.
Turning to `CC(N)Cc1c[nH]c2ccc(O)cc12` (stereo not drawn) [α-Methyl-5-hydroxytryptamine maleate], the parasite growth is 144 ± 31%.
Take `c1ccc(C2CC2)c(OCC2=NCCN2)c1` [Cirazoline hydrochloride]: the parasite growth was determined as 91.7 ± 19%.
`C[N+]1(C)CCc2cc3c(cc2[C@H]1[C@@H]1OC(=O)c2c1ccc1c2OCO1)OCO3` [(-)-Bicuculline methochloride] gave a parasite growth of 120 ± 37%.
Compound `CC[C@@]1(O)C(=O)OCc2c1cc1n(c2=O)Cc2cc3ccccc3nc2-1` [Camptothecin] displayed a parasite growth of 181 ± 36%.
On to `Oc1cc2c(cc1O)[C@H]1c3ccccc3CN[C@@H]1CC2` (racemic) [Dihydrexidine hydrochloride], for which the parasite growth came to 153 ± 4.6%.
The compound `Fc1ccc(C(OCCN2CCN(C/C=C/c3ccccc3)CC2)c2ccc(F)cc2)cc1` yielded a parasite growth of 32.9 ± 3.4%.
With `CCCN(CCC)[C@@H]1CCc2c(OC)cccc2[C@@H]1C` [(+)-UH 232 maleate] the figure was 115 ± 20%; with `O=C(Cc1ccc(Cl)c(Cl)c1)N1CCCCC1CN1CCCC1` (centres undefined), 82.1 ± 15%; with `CN1CCN(c2ccc3ccccc3n2)CC1` [N-Methylquipazine dimaleate], 111 ± 14%.
For the compound `CC(C)NCC(O)c1ccc(N)c(C#N)c1` (centres undefined) [Cimaterol], the parasite growth amounted to 130 ± 2.8%.
With `CC[N+](CC)(CCCNC1=CC(=O)C(NCCC[N+](CC)(CC)Cc2ccccc2)=CC1=O)Cc1ccccc1` [Benzoquinonium dibromide], the parasite growth was 129 ± 29%.
With `c1cc(Cc2cnc[nH]2)ccn1` [Immethridine dihydrobromide] the figure was 133 ± 31%; with `CCCCC1(C2CCCC2)Cc2cc(OCCCC(=O)O)c(Cl)c(Cl)c2C1=O` (centres undefined), 124 ± 5%.
